Screening results (PubChem)
CSC inhib: cancer stem cell inhibition. AID 2717. cancer stem cell-like cells viability, luminescence. inhibition, % at 7.5 µM. 300,000 compounds, 1.1% hits; in the data active = inhibition above about 75%; tested in HMLE shEcad cells
aSyn UTR inh: MLPCN primary screen, SNCA 5' untranslated region; AID 1813; alpha-synuclein 5'UTR reporter, inhibitor activity; inhibition, % (tested at 7.5 µM); 300,000 compounds, 0.82% hits; in the data active = inhibition above about 60%;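 note: H4 neuroglioblastoma cells stably carrying SNCA 5'UTR luciferase fusion; 0% = DMSO wells and 100% = positive control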
KLF5 inh: kruppel-like factor 5 inhibition. DLD-1 KLF5 promoter-luciferase reporter, luminescence. inhibition, % at 5 µM. 290,000 compounds, 0.23% hits;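 active = inhibition above a per-plate limit of that plate's mean compound inhibition plus 3 SD, cut at about 60% in these data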;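 note: 0% = DMSO wells and 100% = LY294002 at 200 µM; higher means less KLF5 promoter-driven luciferase light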
SKKanGAS inh: inhibitors of SKKanGAS S. pyogenes growth in kanamycin (SK-promoter or general growth effect) | BacTiter-Glo, 6 h | inhibition, % at 7.5 µM | 300,000 compounds, 1.3% hits;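 active = mean replicate score, as percent of positive control median, at least 50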;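 note: strain carries kanamycin resistance gene driven by streptokinase promoter and grows in 40 µg/ml kanamycin; loss of luminescence reflects streptokinase promoter inhibition or plain growth inhibition; 0% = median of DMSO wells and 100% = positive control at its reference dose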
IEC-6 tox: kills IEC-6 intestinal cells in KLF5 counter-screen | IEC-6 cytotoxicity, luminescence viability | inhibition, % at 5 µM | 290,000 compounds, 0.78% hits | AID 1825; in the data active = inhibition above about 22%;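 note: 0% = plate median of test compound wells and 100% = cytotoxic reference compound wells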
An asterisk follows results filed as active; u = inconclusive; x = no result given. This is a sample that favours compounds with a hit; in the whole collection about 3% have one here.

SMILES | CSC inhib | aSyn UTR inh | KLF5 inh | SKKanGAS inh | IEC-6 tox
CCCCN(CCCC)S(=O)(=O)c1ccc(C(=O)Nc2nnc(COC)o2)cc1 | 22 | 62* | -19 | 92* | 0
Cc1[nH]c(=O)c(C(=O)/C=C/c2ccccc2F)c2c1CCCC2 | 38 | -364 | -16 | -7 | 4
O=[N+]([O-])c1cc2cccnc2c2ncccc12 | 37 | -11 | 18 | 4 | -1
Cc1ccc(-c2csc3ncnc(NS(=O)(=O)c4ccc(Cl)cc4)c23)cc1 | 82* | 13 | -1 | u | 1
N/C(=N\OC(=O)CSc1ccccc1)c1ccncc1 | -3 | -91 | -98 | 0 | -10
COc1ccc2nc3cc(Cl)ccc3c(Nc3cc(CN4CCCC4)c(O)c(CN4CCCC4)c3)c2n1 | 32 | 104* | 20 | 5 | 14
COc1cccc(C(=O)N2CCN(Cc3ccccc3Br)CC2)c1 | x | -7 | -5 | 19 | 0
O=S(=O)(NCc1ccccc1)c1ccc(Cl)cc1 | x | 14 | -15 | 7 | -2
COc1cc2c(cc1NC(=O)CSc1ccccc1)oc1ccccc12 | 17 | 9 | 15 | -14 | 7
CCc1sc(C(=O)Nc2nccs2)cc1C | 15 | -123 | -172 | 59* | -6
N#Cc1c(N)nc2c(c1-c1ccc3c(c1)OCO3)CCc1ccccc1-2 | 82* | 29 | -7 | 34 | 7
C/C(=N\NC(=O)c1ccccc1)c1nc2ccccc2n1C | 14 | 62* | -28 | 8 | 7
COc1cc(OC)cc(-c2cc3nc(C)c(CCC(=O)NCc4ccccc4)c(C)n3n2)c1 | -6 | 75* | 27 | 15 | -1
Oc1ccccc1-c1cc(C(F)(F)C(F)F)nc(-c2ccccc2)n1 | 0 | x | 1 | 6 | -8
CCOC(=O)c1cnc(-n2nc(C)cc2C)nc1Nc1ccc(OC)cc1 | -4 | 37 | -16 | 66* | -10
O=C(NCCc1ccc(F)cc1)C(=O)NCC1CCCN1S(=O)(=O)c1cccs1 (stereo not given) | 11 | -12 | x | 20 | x
Cc1cc(NC(=O)c2sccc2C)n(-c2nc3ccccc3[nH]2)n1 | -1 | 26 | -26 | 63* | -10
CC(C)=CCc1c(O)c(CC=C(C)C)c2c(c1O)C(=O)CC(c1ccc(O)cc1)O2 (stereo not given) | -10 | 35 | -36 | 102* | 0
COc1ccc(C2=Nn3c(nnc3-c3ccccc3F)SC2)cc1OC1CCOC1 (stereo not given) | 41 | x | x | x | x
Cc1ccc2[nH]c(CNC(=O)c3ccc(F)cc3)cc2c1 | -1 | -29 | -48 | -6 | 1
Cc1cc(-c2csc3nc[nH]c(=S)c23)cc(C)c1C | 104* | 2 | 1 | 92* | -5
COCCCNC(=O)c1ccc2c(=O)n(Cc3ccc(Cl)cc3)c(=S)[nH]c2c1 | -8 | 11 | -27 | 11 | 2
CC(OC(=O)Cc1n[nH]c(=O)c2ccccc12)C(=O)Nc1cc(Cl)cc(Cl)c1 (stereo not given) | 4 | 1 | x | 5 | x
CN1CCc2c(sc3c2C(=O)NC(c2cn(Cc4ccccc4)c4ccccc24)N3)C1 (stereo not given) | 71 | 64* | 1 | 17 | 5
Cc1ccc(NC(=O)CCNC(=O)c2ccc(Br)cc2)cc1S(=O)(=O)N1CCOCC1 | -6 | 1 | x | 22 | x
CC(C)[C@@H](C(=O)NC1CCCC1)N1C(=O)N2CCc3c([nH]c4ccccc34)[C@@]2(C)C1=O | -1 | -4 | -6 | 68* | 0
CCOc1ccc(N2CC(C(=O)NNC(=O)c3ccc(Br)cc3)CC2=O)cc1 (stereo not given) | 9 | 33 | x | -2 | x
CN(C)CCCN(C(=O)c1cc(-c2cccs2)nc2ccccc12)c1nc2ccc(F)cc2s1 | 103* | 99* | -35 | 11 | -1
CC1CN(S(=O)(=O)c2ccc(C(=O)Nc3nnc(-c4ccc5c(c4)CCCC5)o3)cc2)CC(C)O1 (stereo not given) | 19 | 76* | -26 | 93* | 5
COc1ccc(Cl)cc1N(C(=O)Nc1cccc(Cl)c1)C1=NCC(C)S1 (stereo not given) | -4 | 0 | 25 | 26 | -8
